Records with an inconclusive call do not appear. Active and inactive are the calls of the source. The calls were made as follows: active = hit-call score of the fitted dose curve at least 0.9, where 1 is the maximum; inconclusive = response in the unintended direction; inactive = score below 0.9.
target: human Adrenergic, Alpha 2c Receptor (Adra2C), ADRA2C (gene 152) (UniProt P18825); assay: NVS_GPCR_hAdra2C: NovaScreen (NVS) G Protein-Coupled Receptor Assay for human Adrenergic, Alpha 2c Receptor (Adra2C) (AID 2283259)
Method in brief: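 Screened first in duplicate at 25 uM, with actives then run as concentration series. Membranes from Sf9 cells were exposed for 1 h, and displacement of radioligand was counted after filtration, using DMSO as baseline.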

Chain of human Adrenergic, Alpha 2c Receptor (Adra2C), ADRA2C (gene 152) (P18825 whole entry, looked up): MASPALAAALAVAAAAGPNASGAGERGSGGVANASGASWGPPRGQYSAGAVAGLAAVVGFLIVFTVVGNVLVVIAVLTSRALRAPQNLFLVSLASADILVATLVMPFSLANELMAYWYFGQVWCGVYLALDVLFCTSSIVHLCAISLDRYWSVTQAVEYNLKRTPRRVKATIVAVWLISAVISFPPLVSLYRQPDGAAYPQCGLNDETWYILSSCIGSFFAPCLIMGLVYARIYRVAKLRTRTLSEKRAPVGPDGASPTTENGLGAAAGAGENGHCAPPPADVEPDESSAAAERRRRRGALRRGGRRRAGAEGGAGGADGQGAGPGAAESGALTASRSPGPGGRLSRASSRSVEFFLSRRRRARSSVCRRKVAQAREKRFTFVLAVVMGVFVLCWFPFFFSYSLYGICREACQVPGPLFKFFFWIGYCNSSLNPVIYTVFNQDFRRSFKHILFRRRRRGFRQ

Row | SMILES | outcome | AC50
1 | Oc1ccc2c(c1)OC[C@@H](N1CCC(O)(c3ccc(F)cc3)CC1)[C@H]2O | inactive | –
2 | CC1(C)CC(N=C=O)CC(C)(CN=C=O)C1 (stereo not given) | inactive | –
3 | CNC(=O)[C@H]1O[C@@H](n2cnc3c(NCc4cc(Cl)ccc4OCc4cc(C)no4)ncnc32)[C@H](O)[C@@H]1N | inactive | –
4 | COc1cc(S(=O)(=O)O)c(C)cc1N=Nc1c(O)ccc2cc(S(=O)(=O)O)ccc12 | – | 13.9 µM (active)
5 | CCOC(=O)CCC(=O)OCC | inactive | –
6 | NC(=O)Cn1c(=O)cc(CCN2CCN(c3nccc4sccc34)CC2)c2ccc(F)cc21 | – | 0.666 µM (active)
7 | CN1CCN(Cc2cc(-c3ccc4[nH]c(=O)oc4c3)co2)[C@@H](c2ccc(F)cc2)C1 | – | 10.5 µM (active)
8 | CCCCC(CC)COC(=O)CC(C(=O)OCC(CC)CCCC)S(=O)(=O)O (stereo not given) | – | 7.47 µM (active)

target: Beta-2 adrenergic receptor (Homo sapiens) (UniProt P07550); assay: NVS_GPCR_hAdrb2: NovaScreen (NVS) G Protein-Coupled Receptor Assay for human Adrenergic, Beta 2 Receptor (Adrb2) (AID 2283261)
Method in brief: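 Compounds screened in duplicate at 25 uM, then actives in concentration series. Human beta-2 receptor from CHO material, cell-free; radioligand displacement after 1 h measured by filtration and scintillation against DMSO baseline.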

Chain of Beta-2 adrenergic receptor (Homo sapiens) (P07550 whole entry, looked up): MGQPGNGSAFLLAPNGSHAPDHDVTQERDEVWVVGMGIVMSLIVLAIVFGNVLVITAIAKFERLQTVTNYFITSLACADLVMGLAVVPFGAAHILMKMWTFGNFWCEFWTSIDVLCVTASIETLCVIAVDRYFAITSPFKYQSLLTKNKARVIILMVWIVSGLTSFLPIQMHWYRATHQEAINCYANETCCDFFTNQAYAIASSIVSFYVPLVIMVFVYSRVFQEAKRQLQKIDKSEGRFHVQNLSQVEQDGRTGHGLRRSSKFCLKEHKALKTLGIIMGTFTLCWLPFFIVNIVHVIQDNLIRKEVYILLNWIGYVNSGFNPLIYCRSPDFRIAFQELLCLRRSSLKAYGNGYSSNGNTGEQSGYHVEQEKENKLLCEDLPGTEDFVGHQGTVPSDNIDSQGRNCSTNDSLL

Row | SMILES | outcome | AC50
9 | Oc1ccc2c(c1)OC[C@@H](N1CCC(O)(c3ccc(F)cc3)CC1)[C@H]2O | inactive | –
10 | CCOC(=O)CCC(=O)OCC | inactive | –
11 | NC(=O)Cn1c(=O)cc(CCN2CCN(c3nccc4sccc34)CC2)c2ccc(F)cc21 | – | 8.69 µM (active)
12 | Cc1cccc(C)c1O | inactive | –
13 | O=C(O)Cc1ccccc1Nc1c(Cl)cccc1Cl | inactive | –
14 | CCCCC(CC)COC(=O)CC(C(=O)OCC(CC)CCCC)S(=O)(=O)O (stereo not given) | – | 14.6 µM (active)

target: human Adrenergic, Beta 3 Receptor (Adrb3), ADRB3 (gene 155) (UniProt P13945); assay: NVS_GPCR_hAdrb3: NovaScreen (NVS) G Protein-Coupled Receptor Assay for human Adrenergic, Beta 3 Receptor (Adrb3) (AID 2283262)
Method in brief: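 A cell-free filter binding assay read by scintillation counting, with displacement of a specific radioligand measured after 1 hour. The receptor source was SK-N-MC extracts (cells pretreated with isoproterenol and 8-bromo-cAMP). Compounds were first tested at 25 uM in duplicate and then in concentration series.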

Chain of human Adrenergic, Beta 3 Receptor (Adrb3), ADRB3 (gene 155) (P13945 whole entry, looked up): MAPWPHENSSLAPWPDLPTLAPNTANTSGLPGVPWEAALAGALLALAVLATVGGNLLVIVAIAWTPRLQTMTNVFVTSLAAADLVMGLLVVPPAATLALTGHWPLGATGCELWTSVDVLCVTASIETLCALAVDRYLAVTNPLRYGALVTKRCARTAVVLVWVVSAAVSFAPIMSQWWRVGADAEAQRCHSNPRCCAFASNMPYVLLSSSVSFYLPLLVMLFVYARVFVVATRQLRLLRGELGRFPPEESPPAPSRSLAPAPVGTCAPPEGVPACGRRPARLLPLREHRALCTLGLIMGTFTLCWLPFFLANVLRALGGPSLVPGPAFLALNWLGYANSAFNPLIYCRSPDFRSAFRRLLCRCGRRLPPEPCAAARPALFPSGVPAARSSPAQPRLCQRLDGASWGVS

Row | SMILES | outcome
15 | Oc1ccc2c(c1)OC[C@@H](N1CCC(O)(c3ccc(F)cc3)CC1)[C@H]2O | inactive
16 | O=C(O)Cc1ccccc1Nc1c(Cl)cccc1Cl | inactive
17 | Cc1ccccc1Cl | inactive

target: human Dopamine Receptor D4.4 (DRD4.4), DRD4 (gene 1815) (UniProt P21917); assay: NVS_GPCR_hDRD4.4: NovaScreen (NVS) G Protein-Coupled Receptor Assay for human Dopamine Receptor D4.4 (DRD4.4) (AID 2283264)
Method in brief: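 Filter-binding assay with a tritiated or iodinated ligand, cell-free receptor prepared from CHO, 1 hour. Loss of bound radioactivity versus DMSO; single 25 uM duplicate screen, then concentration-response for actives.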

Chain of human Dopamine Receptor D4.4 (DRD4.4), DRD4 (gene 1815) (P21917 whole entry, looked up): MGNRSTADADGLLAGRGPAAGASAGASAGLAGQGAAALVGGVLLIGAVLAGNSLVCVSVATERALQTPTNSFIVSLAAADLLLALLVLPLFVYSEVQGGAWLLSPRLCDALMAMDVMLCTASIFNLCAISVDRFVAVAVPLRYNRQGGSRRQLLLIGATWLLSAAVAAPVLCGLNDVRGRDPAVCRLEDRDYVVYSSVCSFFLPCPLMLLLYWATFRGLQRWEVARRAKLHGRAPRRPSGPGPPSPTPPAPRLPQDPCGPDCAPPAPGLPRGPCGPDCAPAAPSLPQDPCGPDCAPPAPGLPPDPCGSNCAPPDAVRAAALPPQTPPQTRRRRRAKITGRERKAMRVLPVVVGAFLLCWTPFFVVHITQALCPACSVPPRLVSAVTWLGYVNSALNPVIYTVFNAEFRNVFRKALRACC

Row | SMILES | outcome | AC50
18 | O=c1c(O)c(-c2ccc(O)c(O)c2)oc2cc(O)cc(O)c12 | inactive | –
19 | COc1cc(S(=O)(=O)O)c(C)cc1N=Nc1c(O)ccc2cc(S(=O)(=O)O)ccc12 | – | 38.7 µM (active)
20 | CCc1c(C(=O)NN2CCCCC2)nn(-c2ccc(Cl)cc2Cl)c1-c1ccc(Br)cc1 | inactive | –
21 | CCOC(=O)CCC(=O)OCC | inactive | –
22 | NC(=O)Cn1c(=O)cc(CCN2CCN(c3nccc4sccc34)CC2)c2ccc(F)cc21 | – | 0.023 µM (active)
23 | CN1CCN(Cc2cc(-c3ccc4[nH]c(=O)oc4c3)co2)[C@@H](c2ccc(F)cc2)C1 | – | 14.2 µM (active)
24 | CCCCC(CC)COC(=O)CC(C(=O)OCC(CC)CCCC)S(=O)(=O)O (stereo not given) | – | 10.5 µM (active)
25 | Nc1nc(N)c2nc(CNc3ccc(C(=O)N[C@@H](CCC(=O)O)C(=O)O)cc3)cnc2n1 | inactive | –

Reference: PubChem BioAssay (EPA / NIEHS)
